This is an account of results in a collection of fitness landscapes (doi:10.1016/j.celrep.2020.107928).

B1: Caulobacter ParB omega fusion; a variant is named by its letters at X, in order, B8GW30 (parent)
chain: MESVVVGEPGMSEGRRGLGRGLSALLGEVDAAPAQAPGEQLGGSREAPIEILQRNPDQPRRTFREEDLEDLSNSIREKGVLQPILVRPSPDTAGEYQIVAGERAWRAAQRAGLKTVPIMVRELDDLAVLEIGIIENVQRADLNVLEEALSYKVLMEKFERTQENIAQTIGKSXSHVANXMRLLXLPDEVQSYLVSGELTAXHARAIAAAADPVALAKQIIEGGLSVRETEALARKAPNLSAGKSKGGRPPRVKDTDTQALESDLSSVLGLDVSIDHRGSTGTLTITYATLEQLDDLCNRLTRGI

In all, about 81,000 sequences were measured (“one-hybrid fitness for binding parS DNA”: median about -0.17, highest 2% from about 0.51 on). The list comes from a sample in which the highest values are over-represented; it also holds similar and randomly drawn sequences.

Variants of B1 are the subject of the experiment. As to the kind of experiment: one-hybrid fitness for binding parS DNA (scaled: cognate 1, non-cognate 0); higher = stronger binding. Conditions: with parS DNA site. The method in brief: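 Caulobacter ParB libraries with four specificity codons randomised were screened by bacterial one-hybrid selection in the E. coli USO strain, using a HIS3 reporter whose site lies 19 bp from the promoter. Selection ran for 48 hours at 37°C on M9 lacking histidine, with 0.1 mM IPTG and 5 mM 3-AT. Plasmids were Illumina-sequenced before and after selection, three replicate libraries were pooled, and variants with under 10 reads were dropped. Fitness is the log change in each variant's read ratio to wild type, rescaled against the cognate and non-cognate sites.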
On to KHMR, for which the “one-hybrid fitness for binding parS DNA” value was at most 0.2.
As for VHNS, the figure is at most 0.2; as for QCGM, at most 0.2; as for MVQC, at most 0.2.
As for PQQE, the figure is at most 0.2; as for MRLA, at most 0.2; as for PVER, at most 0.2.
The value for RYHP was at most 0.2.
For RYDF, the “one-hybrid fitness for binding parS DNA” value is at most 0.2.
The value for RYHT was 0.889; that for RYDT was 0.79.
The value for RYHH was 0.213; that for RYQQ was at most 0.2; that for RYDR was at most 0.2.
As for RYQY, the “one-hybrid fitness for binding parS DNA” value worked out at 0.422.
As for RYQT, the figure is 0.853.
The value for VVQF was at most 0.2.
The value for QNYM was at most 0.2; that for DLKH was at most 0.2.
With LLYM, the “one-hybrid fitness for binding parS DNA” value was at most 0.2.
The value for LLNS was at most 0.2; that for QAGT was at most 0.2; that for RTIN was 0.355.
The value for RTPD was at most 0.2.
As for RTPT, the figure is 0.558; as for RTID, 0.203.
For the variant RTPY, the “one-hybrid fitness for binding parS DNA” value turned out to be 0.221.
Turning to RTIT, the “one-hybrid fitness for binding parS DNA” value worked out at 0.813.
As for PDAC, the figure is at most 0.2; as for RAWY, 0.512.
The value for RCWY was 0.513.
The value for RTWY was 0.521; that for RSWY was 0.422.
RPWY: the “one-hybrid fitness for binding parS DNA” value is at most 0.2.
As for IEES, the figure is at most 0.2; as for IWRM, at most 0.2; as for RRIW, at most 0.2.
Consider VLVG, for which the “one-hybrid fitness for binding parS DNA” value was at most 0.2.
RWGN: the “one-hybrid fitness for binding parS DNA” value was at most 0.2.
As for RWLC, the figure is 0.658; as for RWHC, 0.733; as for RWGC, 0.61.
For RWLK, the “one-hybrid fitness for binding parS DNA” value was at most 0.2.
The value for RWIN was at most 0.2; that for RWIC was 0.521; that for RWGK was at most 0.2.
The value for RWLM was at most 0.2; that for RWHY was 0.275.
As for RWPC, the figure is 0.337.
As to RWHQ, the “one-hybrid fitness for binding parS DNA” value is at most 0.2.
The value for CKVC was at most 0.2.
IMHG: the “one-hybrid fitness for binding parS DNA” value was at most 0.2.
As for QMQR, the figure is at most 0.2; as for ATLN, at most 0.2; as for RPRL, at most 0.2.
The value for ASCK was at most 0.2; that for TRPS was at most 0.2.
On to GPIF, for which the “one-hybrid fitness for binding parS DNA” value is at most 0.2.
The value for WAKY was at most 0.2; that for RWCC was 0.636.
The value for RWCD was at most 0.2.
As for RWRD, the figure is at most 0.2; as for RWSC, 0.788; as for RWSY, 0.338.
For the variant RWSK, the “one-hybrid fitness for binding parS DNA” value is at most 0.2.
As for RWCK, the figure is at most 0.2; as for RWRH, 0.223.
As for RWQR, the figure is at most 0.2; as for RWQQ, at most 0.2; as for RWRC, 0.895.
As for RWQC, the figure is 0.73.
As for ADHG, the “one-hybrid fitness for binding parS DNA” value was at most 0.2.
As for DYYC, the “one-hybrid fitness for binding parS DNA” value is at most 0.2.
As for LWRS, the figure is at most 0.2.
The value for VTPY was at most 0.2; that for PYRW was at most 0.2.
On to MYTG, for which the “one-hybrid fitness for binding parS DNA” value was at most 0.2.
The value for NWWC was at most 0.2; that for RWWM was at most 0.2.
For the variant RWYD, the “one-hybrid fitness for binding parS DNA” value was at most 0.2.
The value for RWWC was 0.521; that for RWYP was at most 0.2.
As for RWYC, the “one-hybrid fitness for binding parS DNA” value was 0.662.
As for GTFW, the figure is at most 0.2; as for SPEV, at most 0.2.
As for GWNS, the figure is at most 0.2; as for RHSH, at most 0.2.
As for RHRQ, the “one-hybrid fitness for binding parS DNA” value is at most 0.2.
The value for RHNN was 0.386; that for RHSC was 0.924.
The value for RHDC was 0.878.
The value for RHRR was at most 0.2; that for RHDY was 0.397; that for RHSD was at most 0.2.
Take RHRC: the “one-hybrid fitness for binding parS DNA” value came to 0.879.
The value for RHNC was 0.871.
The value for RHDM was 0.254; that for RHNP was at most 0.2; that for GRGR was at most 0.2.
The value for PQPN was at most 0.2; that for DESG was at most 0.2; that for ATAA was at most 0.2.
Turning to TIDL, the “one-hybrid fitness for binding parS DNA” value was at most 0.2.
As for FQIS, the figure is at most 0.2.
As for YIVC, the figure is at most 0.2; as for CDYG, at most 0.2.
As for TKDN, the figure is at most 0.2; as for ASNP, at most 0.2.
Turning to RHLC, the “one-hybrid fitness for binding parS DNA” value came to 0.928.
For RHHM, the “one-hybrid fitness for binding parS DNA” value is 0.266.
Regarding RHCF, the “one-hybrid fitness for binding parS DNA” value was at most 0.2.
On to RHYC, for which the “one-hybrid fitness for binding parS DNA” value was determined as 0.92.
The value for RHHC was 0.934.
As for RHCC, the figure is 0.869.
Take RHLY: the “one-hybrid fitness for binding parS DNA” value came to 0.428.
The value for RHHY was 0.4; that for RHLK was at most 0.2; that for RHYF was 0.211.
As for RHYR, the figure is at most 0.2; as for RHCY, 0.371; as for WTHL, at most 0.2.
The value for QEVD was at most 0.2; that for DTTH was at most 0.2.
Consider VQAA, for which the “one-hybrid fitness for binding parS DNA” value is at most 0.2.
The value for DVLS was at most 0.2; that for THPF was at most 0.2; that for RYAG was 0.982.
The value for RYFG was 0.932; that for RYFY was 0.43; that for RYAY was 0.425.
In the case of RYFM, the “one-hybrid fitness for binding parS DNA” value is 0.264.
Turning to RYAQ, the “one-hybrid fitness for binding parS DNA” value was at most 0.2.
The value for VACC was at most 0.2.
The value for TPLH was at most 0.2; that for GCSG was at most 0.2.
The value for IIPI was at most 0.2; that for PYAK was at most 0.2; that for IRPT was at most 0.2.
For RQEC, the “one-hybrid fitness for binding parS DNA” value amounted to 0.829.
For RQET, the “one-hybrid fitness for binding parS DNA” value amounted to 0.719.
As for RQEQ, the figure is 0.223; as for RQEK, at most 0.2.
As to RQEN, the “one-hybrid fitness for binding parS DNA” value was 0.379.
As for RQED, the figure is at most 0.2; as for RQEM, 0.255; as for RQER, at most 0.2.
The value for RQEG was 0.89.
As for RQEH, the figure is 0.281.
As to RQES, the “one-hybrid fitness for binding parS DNA” value came to 0.962.
The value for RQEP was at most 0.2; that for KSGF was at most 0.2; that for HSSQ was at most 0.2.
The value for MISR was at most 0.2.
